Screen size: about 310,000 compounds; about 2,200 (0.71%) showed an effect of 50% or more. Effects have a minus sign here. The entries come from a sample that favours strong results as a whole.
target: human ether-à-go-go-related gene (hERG) potassium channel (human, UniProt Q12809); experiment: primary screen, population patch clamp on CHO cells stably expressing hERG; higher = less effect of the substance
Sequence (Q12809 whole entry, looked up): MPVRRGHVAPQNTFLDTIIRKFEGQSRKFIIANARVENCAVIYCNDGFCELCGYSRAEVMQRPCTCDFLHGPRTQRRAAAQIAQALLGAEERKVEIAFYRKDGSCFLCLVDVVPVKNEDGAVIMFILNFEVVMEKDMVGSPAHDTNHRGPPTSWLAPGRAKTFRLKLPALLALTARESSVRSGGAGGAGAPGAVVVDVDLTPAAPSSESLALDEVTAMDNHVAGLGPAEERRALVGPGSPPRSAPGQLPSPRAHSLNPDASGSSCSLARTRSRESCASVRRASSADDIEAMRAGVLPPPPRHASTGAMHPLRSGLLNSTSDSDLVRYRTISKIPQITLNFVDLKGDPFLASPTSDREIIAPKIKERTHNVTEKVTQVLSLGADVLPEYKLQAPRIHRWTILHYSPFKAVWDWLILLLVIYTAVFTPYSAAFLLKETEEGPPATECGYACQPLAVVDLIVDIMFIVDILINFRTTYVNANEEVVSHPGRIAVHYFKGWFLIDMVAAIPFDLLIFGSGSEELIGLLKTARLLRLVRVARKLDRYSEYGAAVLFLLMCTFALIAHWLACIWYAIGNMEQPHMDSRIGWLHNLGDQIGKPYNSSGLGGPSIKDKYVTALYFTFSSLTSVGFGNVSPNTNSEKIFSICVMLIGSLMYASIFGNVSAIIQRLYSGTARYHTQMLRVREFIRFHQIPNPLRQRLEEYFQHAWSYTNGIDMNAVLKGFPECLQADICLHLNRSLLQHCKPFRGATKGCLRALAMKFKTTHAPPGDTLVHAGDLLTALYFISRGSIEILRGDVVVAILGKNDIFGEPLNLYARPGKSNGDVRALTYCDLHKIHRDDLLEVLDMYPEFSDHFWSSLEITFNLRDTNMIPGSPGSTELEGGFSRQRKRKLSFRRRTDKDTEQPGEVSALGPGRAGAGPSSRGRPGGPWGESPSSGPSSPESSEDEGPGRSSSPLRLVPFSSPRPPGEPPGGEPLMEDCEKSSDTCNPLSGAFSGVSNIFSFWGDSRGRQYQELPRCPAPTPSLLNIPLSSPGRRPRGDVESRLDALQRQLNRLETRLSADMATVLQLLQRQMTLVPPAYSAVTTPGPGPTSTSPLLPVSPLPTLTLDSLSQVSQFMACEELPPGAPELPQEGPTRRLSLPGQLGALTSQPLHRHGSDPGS

Compound | hERG current change (%, negative = inhibition) at 1uM [%]
CCOC(=O)c1c(NCc2ccccc2)n[nH]c1C | 4.96
C=CCn1c(SCC(=O)NNC(=O)Nc2cccc(Cl)c2)nnc1-c1ccccc1 | 6.04
Cc1ccccc1CN1CCN(CC(=O)NCCCN2CCN(c3ccc(F)cc3)CC2)C1=O | -52
CNC(=O)c1cc2cc(OC)ccc2oc1=O | -4.3
CCOC(=O)c1c(NC(=S)Nc2ccccc2)sc2c1CCN(CC)C2 | -80.2
CCn1c(=O)c(CCC(=O)NCC2CCCO2)c(C)c2c(C)nn(-c3ccc(C)cc3)c21 (centres unmarked) | 19.9
CCN1CCN(c2ncnc3sc(C(=O)Nc4ccccc4F)c(C)c23)CC1 | -50.9
C[C@H](CCC(=O)O)[C@H]1CC[C@H]2[C@@H]3CC[C@@H]4C[C@H](O)CC[C@]4(C)[C@H]3CC[C@]12C | 15.8
Cc1cccc(OCC(=O)Nc2ccc3c(c2)nc(CCN2CCN(C)CC2)n3C)c1 | -6.31
CC(C)C(=O)Nc1ccc2c(c1)nc(CCN1CCN(c3ccccn3)CC1)n2C | 6.24
CCCC(=O)N1CCCC(C(=O)c2cccc(OC(C)C)c2)C1 (centres unmarked) | 9.81
COc1ccc(CCNC(=O)c2cc3c(=O)n4ccccc4nc3n(C3CCCCC3)c2=N)cc1 | -67.6
O=[N+]([O-])c1ccc(N2CCN(C(=S)NCc3ccc(Cl)cc3)CC2)cc1 | 12.9
Cc1cc(C(=O)NC2CCCCCCC2)ccc1[N+](=O)[O-] | 13.3
Cc1ccc(S(=O)(=O)N2CCN(c3ccc(C(F)(F)F)cc3[N+](=O)[O-])CC2)cc1 | 2.51
CCOc1ncccc1C(=O)Nc1ccc(Cl)c(S(=O)(=O)N2CCCC2)c1 | 2.41
COc1ccc(/C=C(\NC(=O)c2ccc([N+](=O)[O-])cc2)C(=O)NCCCn2ccnc2)cc1 | -14.4
Cc1ccc(C)c(Oc2coc3cc(O)ccc3c2=O)c1 | 0.658
O=C(Cc1ccc(Cl)cc1)NCC(=O)N1CCCCCC1 | 4.89

Compound | hERG current change (%, negative = inhibition) at 1uM [%]
Cc1ccc(NS(=O)(=O)c2cccs2)cc1S(=O)(=O)N1CCCCCC1 | 16.5
OCCC1CN(Cc2cccn2-c2ccccn2)CCN1C1CCCC1 (centres unmarked) | 3.68
Cc1cccc(OCCNC(=O)CCNS(=O)(=O)c2ccc3ccccc3c2)c1 | 6.04
O=C(O)C(=O)O.c1ccc(-c2ccccc2OCCN2CCCCC2)cc1 | -4.98
CN1CCCCc2c1nc1ccccc1c2N.O=C(O)c1cncc(Br)c1 | -79.7
COc1ccc(CCN(C)C2CCCN(S(=O)(=O)c3ccccc3F)C2)cc1OC (centres unmarked) | -45.9
Cn1c(CCN2CCCCC2)nc2cc(NS(=O)(=O)c3ccc(Cl)cc3)ccc21 | -59.1
COc1ccc([C@@H]2[C@@H](C(=O)C(C)(C)C)N3N=Cc4ccccc4[C@@H]3C23C(=O)OC(C)(C)OC3=O)cc1OC | -5.04
COc1ccc(C(=O)N2CCN(Cc3ccccn3)CC2)cc1.O=C(O)C(=O)O | 3.65
COc1ccc2c(c1)sc(N)[n+]2Cc1cc(C)cc2cccnc12.[Br-] | -26.5
O=C1Nc2ccc(Cl)cc2/C1=C/C1CC=CCC1 (centres unmarked) | 7.83
CCC(=O)Nc1ccc(S(=O)(=O)Nc2cccc(C)c2)cc1OC | 6.57
CCCn1c2ccccc2c2cnn(CC(=O)NC3CCCCC3)c(=O)c21 | 10.5
CN(C(=O)CCN1C(=O)c2ccccc2C1=O)c1ccccc1 | 15.8
Cc1cccc(Cn2c(=O)n(CCCC(=O)NCc3ccco3)c(=O)c3ccccc32)c1 | -4.67
Cc1ccccc1CN1C[C@@H]2C[C@@H](c3cn[nH]c3-c3ccc(F)cc3)N3CCC[C@@]23C1=O | -12.9
CCOc1ccc(OCCCC(=O)ON=C(N)c2ccccc2C)cc1 | 2.24
O=C(c1cc(-c2ccc(O)cc2)on1)N1CCCc2ccccc21 | 8.9
COc1ccc(CCNC(=O)c2[nH]c(C)c(C(C)=O)c2C)cc1 | 10.9

Compound | hERG current change (%, negative = inhibition) at 1uM [%]
COc1ccc(NC(=O)Nc2cc(C(=O)O)ccc2N2CC3CC(C2)c2cccc(=O)n2C3)c(OC)c1 (centres unmarked) | 5.08
COc1ccc(N(C(=O)c2cnsn2)C(C(=O)NC2CCCCC2)c2ccncc2)cc1 (centres unmarked) | 7.11
O=C(/C=C/c1ccccc1)N1CCCN(C(=O)/C=C/c2ccccc2)CC1 | -44
CCC(=O)Nc1ccc(Oc2ccc3c(c2)C(=O)N(c2ccc(O)cc2)C3=O)cc1 | 13.7
N#CCCn1cc(C(=O)Nc2ccc([N+](=O)[O-])cc2)c(-c2ccccc2)n1 | -67.8
Nc1nc(N)c(N=Nc2ccc(C(=O)O)cc2)c(N)n1 | 8.04
Cc1cccn2c(=O)c3cc(C(=O)NCCN4CCOCC4)c(=N)n(Cc4cccnc4)c3nc12 | 9.95
CN1/C(=C\C=C(C#N)C#N)C(C)(C)c2ccccc21 | 2.94
O=[N+]([O-])c1ccc(S(=O)(=O)NCCN2CCOCC2)cc1 | 12.6
Cc1c(CCOC(=O)CC23CC4CC(CC(C4)C2)C3)sc[n+]1CC(=O)c1ccc(Br)cc1.[Br-] | -63.5
CCN1CCN(C(=O)/C(=C/c2ccco2)NC(=O)c2ccccc2)CC1 | -57.1
O=C(O)c1cccc(NC(=S)NC(=O)c2cncc(Br)c2)c1 | 8.81
C/C(=N/O)c1ccc2c(c1)OCCOCCOc1cc(/C(C)=N/O)ccc1OCCOCCO2 | -79.7
Cc1cccc(Nc2nc(N)nc(CN3CCN(c4ccccc4)CC3)n2)c1 | -7.51
Cc1ccc(-n2cc(CN3CCC(CO)(Cc4cccc(C(F)(F)F)c4)CC3)cn2)cc1 | -64.3
Cc1ccc(S(=O)(=O)c2cc3c(=O)n4cccc(C)c4nc3n(Cc3ccncc3)c2=N)cc1 | 9.03
COc1ccc(NC(=S)N(CCCN2CCN(C)CC2)Cc2cccs2)cc1 | -14
O=C(CCN1C(=O)C2C3C=CC(C3)C2C1=O)N1CCN(c2ccc([N+](=O)[O-])cc2)CC1 (centres unmarked) | -49.5
